From PubChem BioAssay
“And” between values parts separate entries of the source, which are not always exact repeats. Equal values may be shown once. Records with an inconclusive call do not appear. The source made the active and inactive calls.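 How the source made its calls, unless noted: active means normalized viability below 100% at a tested concentration; inactive means the rest.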

Key:
[1] = growth inhibition of DIPG glioma cells, dose response, cell-based, SU-DIPG-XVII, MIPE5.0, CellTiter-Glo, qHTS (AID 1347060; cut-off not given, nearly all actives have AC50 up to about 26 µM;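 on AC50: cells exposed to compound for 48 hours before viability readout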); conditions: SU-DIPG-XVII viability, CellTiter-Glo ATP luminescence
[2] = growth inhibition of DIPG glioma cells, dose response, cell-based, JHH-DIPG-1, MIPE4.0, CellTiter-Glo, qHTS (AID 1347062; cut-off not given, nearly all actives have AC50 up to about 27 µM;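 on AC50: cells exposed to compound for two days before readout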); conditions: JHH-DIPG-1 viability, CellTiter-Glo ATP luminescence
[3] = growth inhibition of DIPG glioma cells, dose response, cell-based, SU-DIPG-XIII, MIPE5.0, CellTiter-Glo, qHTS (AID 1347064; cut-off not given, nearly all actives have AC50 up to about 23 µM;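 on AC50: cells exposed to compound for 48 hours before the viability read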); conditions: SU-DIPG-XIII viability, CellTiter-Glo ATP luminescence
[4] = viability loss in pontine glioma line – cell-based, SU-DIPG-XXV, MIPE5.0, CellTiter-Glo, qHTS, dose response (AID 1347065; cut-off not given, nearly all actives have AC50 up to about 26 µM;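 further: cells exposed to compound for 48 hours before ATP readout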); conditions: CellTiter-Glo ATP luminescence
[5] = JHH-DIPG-1 glioma cell viability, MIPE5.0 library, CellTiter-Glo luminescence, qHTS (AID 1347067; cut-off not given, nearly all actives have AC50 up to about 26 µM;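 further: cells exposed to compound for 48 hours before readout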); conditions: JHH-DIPG-1 glioma viability, CellTiter-Glo ATP luminescence
[6] = SU-DIPG-XXV glioma cell viability, MIPE5.0 library, qHTS (AID 1347068; cut-off not given, nearly all actives have IC50 up to about 30 µM;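 on IC50: cells exposed to compound for 48 hours before viability readout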)
[7] = sensitizers of A549 cells to miR-34 induction, primary screen, imaging, A549 dox-inducible miR-34, nuclei and caspase counts (AID 1347080;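 active means compounds whose cell count with miR-34 switched on is under 0.7 times the count with it off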); conditions: A549 miR-34 inducible, Hoechst nuclei count, 48 h
[8] = modifiers of HSF1 nuclear foci, imaging, Selleck Cancer Library (AID 1347162; in the data active means plate-normalised HSF1 focus index below about 0.46); conditions: human cells, at 10 µM; SSMD: measured here: HSF1 foci SSMD mean; cell count: measured here: cell number; plate-normalised HSF1 focus index: stronger effect = lower value
[9] = survival rescue of mitochondrial mutant cells in low glucose, primary screen, MELAS cybrids, Rieske KO mouse fibroblasts, CellTiter-Glo (AID 1508586;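 active means mean z-score across replicates of 1.96 or higher in either the MELAS or the Rieske mutant cell line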;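 further: z relative to plate mean and SD of compound and empty wells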)
[10] = ovarian cancer cell viability with rucaparib, profiling panel, oncology-focused library, rucaparib conditional (AID 1508598); conditions: patient-derived ovarian cancer cells, CellTiter-Glo viability, 144 h, stronger effect = lower value
[11] = SU-DIPG-VI glioma cell viability, MIPE4.0 library, CellTiter-Glo luminescence, qHTS (AID 1347066; cut-off not given, nearly all actives have AC50 up to about 30 µM;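 further: cells exposed to compound for 48 hours before readout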); conditions: CellTiter-Glo ATP luminescence
[12] = growth inhibition of DIPG glioma cells, dose response, cell-based, SU-DIPG-IV, MIPE4.0, CellTiter-Glo, qHTS (AID 1347063; cut-off not given, nearly all actives have AC50 up to about 30 µM;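 further: compound exposure lasted 48 hours before the viability readout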); conditions: SU-DIPG-IV viability, CellTiter-Glo ATP luminescence
[13] = stronger effect = lower value, cell number ratio, induced over uninduced
[14] = measured here: relative caspase fold change +Dox/-Dox
[15] = measured here: total cells with miR-34 induction, stronger effect = lower value
[16] = measured here: total cells without miR-34 induction
[17] = MELAS cybrid survival, CellTiter-Glo 48 h, stronger effect = higher value
[18] = Rieske KO mouse fibroblast survival, CellTiter-Glo 72 h
[19] = at 0.000305 µM, OCI-C5x cells, with rucaparib 10 µM, 100% = cells with rucaparib alone
[20] = at 0.000305 µM, OCI-C5x cells, without rucaparib
[21] = at 0.000305 µM, OCI-P5x cells, with rucaparib 20 µM, 100% = cells with rucaparib alone
[22] = at 0.000305 µM, OCI-P5x cells, without rucaparib
[23] = at 0.00122 µM, OCI-C5x cells, with rucaparib 10 µM, 100% = cells with rucaparib alone
[24] = at 0.00122 µM, OCI-C5x cells, without rucaparib
[25] = at 0.00122 µM, OCI-P5x cells, with rucaparib 20 µM, 100% = cells with rucaparib alone
[26] = at 0.00122 µM, OCI-P5x cells, without rucaparib
[27] = at 0.00488 µM, OCI-C5x cells, with rucaparib 10 µM, 100% = cells with rucaparib alone
[28] = at 0.00488 µM, OCI-C5x cells, without rucaparib
[29] = at 0.00488 µM, OCI-P5x cells, with rucaparib 20 µM, 100% = cells with rucaparib alone
[30] = at 0.00488 µM, OCI-P5x cells, without rucaparib
[31] = at 0.0195 µM, OCI-C5x cells, with rucaparib 10 µM, 100% = cells with rucaparib alone
[32] = at 0.0195 µM, OCI-C5x cells, without rucaparib
[33] = at 0.0195 µM, OCI-P5x cells, with rucaparib 20 µM, 100% = cells with rucaparib alone
[34] = at 0.0195 µM, OCI-P5x cells, without rucaparib
[35] = at 0.0781 µM, OCI-C5x cells, with rucaparib 10 µM, 100% = cells with rucaparib alone
[36] = at 0.0781 µM, OCI-C5x cells, without rucaparib
[37] = at 0.0781 µM, OCI-P5x cells, with rucaparib 20 µM, 100% = cells with rucaparib alone
[38] = at 0.0781 µM, OCI-P5x cells, without rucaparib
[39] = at 0.313 µM, OCI-C5x cells, with rucaparib 10 µM, 100% = cells with rucaparib alone
[40] = at 0.313 µM, OCI-C5x cells, without rucaparib
[41] = at 0.313 µM, OCI-P5x cells, with rucaparib 20 µM, 100% = cells with rucaparib alone
[42] = at 0.313 µM, OCI-P5x cells, without rucaparib
[43] = at 1.25 µM, OCI-C5x cells, with rucaparib 10 µM, 100% = cells with rucaparib alone
[44] = at 1.25 µM, OCI-C5x cells, without rucaparib
[45] = at 1.25 µM, OCI-P5x cells, with rucaparib 20 µM, 100% = cells with rucaparib alone
[46] = at 1.25 µM, OCI-P5x cells, without rucaparib
[47] = at 5 µM, OCI-C5x cells, with rucaparib 10 µM, 100% = cells with rucaparib alone
[48] = at 5 µM, OCI-C5x cells, without rucaparib
[49] = at 5 µM, OCI-P5x cells, with rucaparib 20 µM, 100% = cells with rucaparib alone
[50] = at 5 µM, OCI-P5x cells, without rucaparib

COc1cc(Nc2ncc3c(n2)-c2ccc(Cl)cc2C(c2c(F)cccc2OC)=NC3)ccc1C(=O)O
0.925: z-score [9, 18]
1850: cell count [7, 15]
1.04: fold change [7, 14]
inactive: outcome [2] | fold change [7, 13] 1.23 | plate-normalised HSF1 focus index [8] 1.13 | z-score [9, 17] -0.56 | viability [10, 20] 108% | viability [10, 21] 113% | viability [10, 22] 109% | viability [10, 23] 112% | viability [10, 24] 101% | viability [10, 25] 110% | viability [10, 26] 106% | viability [10, 27] 107% | viability [10, 29] 110% | viability [10, 30] 106% | viability [10, 32] 103% | viability [10, 33] 106%
6720: cell count [8]
active: AC50 [1] 0.148 µM | AC50 [3] 8.33 µM | AC50 [4] 0.0934 µM | AC50 [5] 8.33 µM | IC50 [6] 3.72 µM | viability [10, 19] 94.6% | viability [10, 28] 98.7% | viability [10, 31] 94.4% | viability [10, 34] 99.3% | viability [10, 35] 75.5% | viability [10, 36] 70.5% | viability [10, 37] 91.7% | viability [10, 38] 70.7% | viability [10, 39] 74.5% | viability [10, 40] 82.5% | viability [10, 41] 87.4% | viability [10, 42] 63.8% | viability [10, 43] 76.8% | viability [10, 44] 77% | viability [10, 45] 82.8% | viability [10, 46] 56.7% | viability [10, 47] 42.9% | viability [10, 48] 34.9% | viability [10, 49] 78.6% | viability [10, 50] 39%
2.08: SSMD [8]
1510: cell count [7, 16]

COCCOc1ccc2c(c1)ncn2-c1ccc2cccc(N3CCC(N)CC3)c2n1
0.953: fold change [7, 14]
1460: cell count [7, 15]
inactive: fold change [7, 13] 1.1 | z-score [9, 17] 0.564
-2.41: z-score [9, 18]
1320: cell count [7, 16]
active: AC50 [1] 11.8 µM | AC50 [2] 9.35 µM | AC50 [3] 9.34 µM | AC50 [4] 11.8 µM | IC50 [6] 18.6 µM

CC[C@@H]1C(=O)N(C)c2cnc(Nc3ccc(C(=O)NC4CCN(C)CC4)cc3OC)nc2N1C1CCCC1
inactive: plate-normalised HSF1 focus index [8] 1.16 | viability [10, 19] 116% | viability [10, 20] 133% | viability [10, 23] 126% | viability [10, 24] 124%
4.3: SSMD [8]
7240: cell count [8]
active: AC50 [1] 0.0661 µM | AC50 [2] 8.33 µM | AC50 [3] 1.48 µM | AC50 [4] 0.0372 µM | AC50 [11] 20.9 µM | viability [10, 21] 89.2% | viability [10, 22] 77.1% | viability [10, 25] 89.5% | viability [10, 26] 50.9% | viability [10, 27] 51.4% | viability [10, 28] 47.2% | viability [10, 29] 74.9% | viability [10, 30] 17% | viability [10, 31] 40.7% | viability [10, 32] 37.1% | viability [10, 33] 71.7% | viability [10, 34] 18.2% | viability [10, 35] 38.3% | viability [10, 36] 30.4% | viability [10, 37] 66.7% | viability [10, 38] 16.5% | viability [10, 39] 32.5% | viability [10, 40] 30.3% | viability [10, 41] 48.5% | viability [10, 42] 15.8% | viability [10, 43] 15.9% | viability [10, 44] 18.2% | viability [10, 45] 43% | viability [10, 46] 15.1% | viability [10, 47] 18% | viability [10, 48] 21.9% | viability [10, 49] 34.3% | viability [10, 50] 15.2%

CN(C(Cc1ccc(OS(=O)(=O)c2cccc3cnccc23)cc1)C(=O)N1CCN(c2ccccc2)CC1)S(=O)(=O)c1cccc2cnccc12 (stereo unspecified)
inactive: outcome [1] | outcome [2] | outcome [3] | outcome [11] | outcome [5] | outcome [6] | fold change [7, 13] 0.886 and 0.945 | z-score [9, 17] -0.441
4980 and 6920: cell count [7, 16]
1.12 and 0.338: fold change [7, 14]
4410 and 6540: cell count [7, 15]
-1.42: z-score [9, 18]

CC(=O)O/N=C1/C(c2c(O)[nH]c3cc(Br)ccc23)=Nc2ccccc21
active: AC50 [1] 8.33 µM | AC50 [12] 1.48 µM | AC50 [3] 20.9 µM | AC50 [4] 7.42 µM | AC50 [5] 29.5 µM | IC50 [6] 9.34 µM

COc1cccc2cc(-c3nc(C4CCC(C(=O)O)CC4)n4ncnc(N)c34)[nH]c12 (stereo unspecified)
3360: cell count [7, 16]
inactive: outcome [6] | fold change [7, 13] 0.965
-0.621: z-score [9, 18]
0.637: fold change [7, 14]
3250: cell count [7, 15]
active: AC50 [1] 5.9 µM | AC50 [12] 0.166 µM | AC50 [3] 3.72 µM | AC50 [4] 2.63 µM | AC50 [5] 1.18 µM | z-score [9, 17] 4.23

COc1ccccc1[C@H](c1cccc2ccccc12)[C@@](C)(C#N)C(=O)N1CCC(c2cccc(C(F)(F)F)c2)CC1
inactive: outcome [1] | outcome [3] | outcome [4] | outcome [11] | outcome [5] | outcome [6]
active: AC50 [12] 3.32 µM

CC1=C[C@@H]2[C@H]([C@@H](O)C[C@@]3(C)[C@H]2C[C@@H](C)[C@]3(O)C(=O)CO)[C@@]2(C)Cc3cnn(-c4ccccc4)c3C=C12
active: AC50 [1] 5.25 µM | AC50 [12] 3.72 µM | AC50 [3] 9.34 µM | AC50 [4] 7.42 µM | AC50 [5] 11.8 µM | IC50 [6] 16.6 µM
